About 79,000 compounds went through this panel and 15% of them were active in at least one assay; those are over-represented in the sample as a whole. Values without a mark were called inactive. The source made the active and inactive calls. Rule as the data show it: active = growth inhibition above about 70%; inactive = the rest. Where a SMILES comes first, the peptide text is derived from it. [ ]: non-standard residue; d: D form. The star is where a group is joined. mTyr = N[CH](Cc1cccc(O)c1)C(=O)O; Cbz = O=C(OCc1ccccc1)*; OBn = c1ccc(CO*)cc1

We go through 40 compounds from PubChem BioAssay (NCI).

A short description of one assay: NCI Yeast Anticancer Drug Screen. Data for the mec2-1 strain (AID 157). The conditions noted are these: S. cerevisiae mec2-1 strain, at 5.0 µM (retest, dose inferred, filed as 0.5), stronger effect = higher value. In short, it runs like this: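 mec2-1 yeast strain, carrying an alteration in DNA damage repair or cell cycle control, was exposed to compounds; growth inhibition was measured relative to vehicle-treated controls.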
For the compound `CC12CCC(c3sc(N)c(C#N)c31)C2(C)C` (stereo not given), the growth inhibition was -2%.

Take `O=C1/C(=C/c2cccc(F)c2)CCCc2ccccc21`: the growth inhibition was 4%.

For `CC(=O)N[C@H]1CC[C@H]2[C@@H]3CCC4=CC(=O)CC[C@]4(C)[C@H]3CC[C@]12C`, the growth inhibition is -11%.

Take `C/C(=N/O)c1ccc2c(c1)C(=NO)c1cc(/C(C)=N/O)ccc1-2`: the growth inhibition was -10%.

Consider `Cc1cccc(N2C(c3ccccc3)c3ccc(C)cc3NS2=O)c1` (stereo not given), for which the growth inhibition is 2%.

Take `[Pt].c1ccc(P(CCP(CCP(c2ccccc2)c2ccccc2)CCP(c2ccccc2)c2ccccc2)c2ccccc2)cc1`: the growth inhibition is 36%.

`Cc1cc(I)ccc1NC(=S)Nc1ccccc1F`: the growth inhibition was -4%.

Consider `FC(F)(F)c1ccccc1NC(=S)SCc1ccc(Cl)cc1`, for which the growth inhibition is -2%.

Regarding `COC(=O)C1(C)CC2C(C)(CCC3(C)C4=CC=C5C(=CC(=O)C(O)=C5C)C4(C)CCC23C)CC1O` (stereo not given), the growth inhibition is 44%.

As for `CC1CCC(=NNC(N)=O)CC1` (stereo not given), the growth inhibition was -11%.

`CCOC(=O)C(NS(=O)(=O)c1ccccc1)(C(F)(F)F)P(=O)(OCC(C)C)OCC(C)C` (stereo not given): the growth inhibition is 8%.

Regarding `O=[N+]([O-])c1ccc(/C=N/NC2=CS(=O)(=O)C=C2)cc1`, the growth inhibition is -2%.

As to `CC(C)c1ccc2c(c1)CCC1C(C)(CNC(=O)S)CCCC21C.[Zn+2]` (stereo not given), the growth inhibition was 8%.

For `Cc1ccc(N=Nc2sc(N)nc2C)cc1C`, the growth inhibition was -51%.

Regarding `CC(C)(C)C1CCC2c3c([nH]c4ccccc34)C3C(=O)N(c4ccc(C(=O)O)cc4)C(=O)C3C2C1` (stereo not given), the growth inhibition is 99% (active).

`O=C(CBr)Nc1ccc(Cc2ccc(NC(=O)CBr)cc2)cc1`: the growth inhibition was 20%.

In the case of `O=c1[nH]c2c([N+](=O)[O-])cc(Cl)cc2nc1/C=C(\O)c1ccc(Cl)cc1`, the growth inhibition was 20%.

As for `CCOC(=O)C1=C(N)N(S(=O)(=O)c2ccc(C)cc2)CCC(C(=O)OC)=C1`, the growth inhibition is 0%.

For the compound `CC(C)=CC(=O)OC(CCCc1ccccc1)c1ccc2c(c1)OCO2` (stereo not given), the growth inhibition is 7%.

On to `OCCN(CCO)c1cc(/C=C/c2ccnc3ccccc23)nc2ccccc12`, for which the growth inhibition was 1%.

Turning to `CCCCCCCCCCCC(=O)OCC1CO1` (stereo not given), the growth inhibition was -13%.

As for `CCCCCCCCCCCCCCCCCC1=NCCN1`, the growth inhibition is -4%.

In the case of `CC(=O)OCC1OC(OC2C=C(O[Si](C)(C)C)C[C@H]3C(=O)C=CC(=O)[C@@H]23)C(OC(C)=O)C(OC(C)=O)C1OC(C)=O` (stereo not given in full), the growth inhibition is 1%.

For the compound `C[C@]12CC[C@H]3[C@@H](CCC4=CC(=O)CC[C@@]43C)[C@@H]1CC[C@@H]2C(=O)C=O`, the growth inhibition was 6%.

Turning to `CCCCCC(O)C(C)CO` (stereo not given), the growth inhibition is -2%.

In the case of `CC(=O)Oc1ccc(-c2ccccc2)cc1Br`, the growth inhibition was -27%.

On to `COC(=O)C(Cc1cccc(O)c1)NC(=O)C(CC(=O)OCc1ccccc1)NC(=O)OCc1ccccc1` (stereo not given) (Cbz-Asp(OBn)-[mTyr]-OMe; configuration not given here), for which the growth inhibition was -6%.

Regarding `CCC(CO)Nc1nc2cc(Br)ccc2c2ccc(Br)cc12` (stereo not given), the growth inhibition is 10%.

Turning to `Cc1cc(Br)ccc1NC(=O)/C=C/C(=O)O`, the growth inhibition was -24%.

As for `CCO/C=C1N=C(/C=C/c2ccccc2Cl)OC/1=O`, the growth inhibition is 13%.

As to `O=S(=O)(Nc1ccccc1C(F)(F)F)c1ccc(F)cc1`, the growth inhibition was 6%.

Regarding `N#CSCC(=O)c1ccc2ccccc2c1`, the growth inhibition is 71% (active).

In the case of `O=[N+]([O-])/C(Cl)=C(\Nc1ccccc1)C(Cl)=C(Cl)Cl`, the growth inhibition was 82% (active).

Consider `C/C(=N/NC(=O)c1ccccc1S(N)(=O)=O)C(CN1CCCCC1)C(C1=C(O)C2C=CC=CC2OC1=O)c1ccccc1` (stereo not given), for which the growth inhibition is 25%.

Consider `N#Cc1c([N+](=O)[O-])cc(C(F)(F)F)cc1[N+](=O)[O-]`, for which the growth inhibition was 63%.

Consider `CCCCCCCCCCCCO`, for which the growth inhibition was 9%.

On to `S=C(N/N=C/c1ccccn1)N1CC2CCC(CC2)C1`, for which the growth inhibition was 99% (active).

`ClC1(c2ccccc2)c2ccccc2-c2ccccc21`: the growth inhibition is 4%.

On to `Cc1ccc(SCC#CC#CCS(=O)c2ccc(C)cc2)cc1` (stereo not given), for which the growth inhibition was 87% (active).

Regarding `CCCCCCCOc1ccc(C=O)cc1OC`, the growth inhibition was -1%.

Staying with this assay, now noted: S. cerevisiae mec2-1 strain, at 50.0 µM (retest, dose inferred, filed as 5.0), stronger effect = higher value.
On to `CC12CCC(c3sc(N)c(C#N)c31)C2(C)C` (stereo not given), for which the growth inhibition is -25%.

Regarding `O=C1/C(=C/c2cccc(F)c2)CCCc2ccccc21`, the growth inhibition is 36%.

Turning to `CC(=O)N[C@H]1CC[C@H]2[C@@H]3CCC4=CC(=O)CC[C@]4(C)[C@H]3CC[C@]12C`, the growth inhibition is 95% (active).

As to `C/C(=N/O)c1ccc2c(c1)C(=NO)c1cc(/C(C)=N/O)ccc1-2`, the growth inhibition was 99% (active).

In the case of `Cc1cccc(N2C(c3ccccc3)c3ccc(C)cc3NS2=O)c1` (stereo not given), the growth inhibition is -2%.

Consider `[Pt].c1ccc(P(CCP(CCP(c2ccccc2)c2ccccc2)CCP(c2ccccc2)c2ccccc2)c2ccccc2)cc1`, for which the growth inhibition is 91% (active).

In the case of `Cc1cc(I)ccc1NC(=S)Nc1ccccc1F`, the growth inhibition is 79% (active).

`FC(F)(F)c1ccccc1NC(=S)SCc1ccc(Cl)cc1`: the growth inhibition is 95% (active).

Take `COC(=O)C1(C)CC2C(C)(CCC3(C)C4=CC=C5C(=CC(=O)C(O)=C5C)C4(C)CCC23C)CC1O` (stereo not given): the growth inhibition is 98% (active).

Consider `CC1CCC(=NNC(N)=O)CC1` (stereo not given), for which the growth inhibition is -2%.

As for `CCOC(=O)C(NS(=O)(=O)c1ccccc1)(C(F)(F)F)P(=O)(OCC(C)C)OCC(C)C` (stereo not given), the growth inhibition was -2%.

On to `O=[N+]([O-])c1ccc(/C=N/NC2=CS(=O)(=O)C=C2)cc1`, for which the growth inhibition was 0%.

On to `CC(C)c1ccc2c(c1)CCC1C(C)(CNC(=O)S)CCCC21C.[Zn+2]` (stereo not given), for which the growth inhibition is 30%.

On to `Cc1ccc(N=Nc2sc(N)nc2C)cc1C`, for which the growth inhibition was -30%.

With `CC(C)(C)C1CCC2c3c([nH]c4ccccc34)C3C(=O)N(c4ccc(C(=O)O)cc4)C(=O)C3C2C1` (stereo not given), the growth inhibition is 99% (active).

Regarding `O=C(CBr)Nc1ccc(Cc2ccc(NC(=O)CBr)cc2)cc1`, the growth inhibition was 0%.

In the case of `O=c1[nH]c2c([N+](=O)[O-])cc(Cl)cc2nc1/C=C(\O)c1ccc(Cl)cc1`, the growth inhibition is 87% (active).

For the compound `CCOC(=O)C1=C(N)N(S(=O)(=O)c2ccc(C)cc2)CCC(C(=O)OC)=C1`, the growth inhibition was 0%.

In the case of `CC(C)=CC(=O)OC(CCCc1ccccc1)c1ccc2c(c1)OCO2` (stereo not given), the growth inhibition was -16%.

Turning to `OCCN(CCO)c1cc(/C=C/c2ccnc3ccccc23)nc2ccccc12`, the growth inhibition is 23%.

In the case of `CCCCCCCCCCCC(=O)OCC1CO1` (stereo not given), the growth inhibition was -8%.

`CCCCCCCCCCCCCCCCCC1=NCCN1`: the growth inhibition is 98% (active).

`CC(=O)OCC1OC(OC2C=C(O[Si](C)(C)C)C[C@H]3C(=O)C=CC(=O)[C@@H]23)C(OC(C)=O)C(OC(C)=O)C1OC(C)=O` (stereo not given in full): the growth inhibition is 98% (active).

With `C[C@]12CC[C@H]3[C@@H](CCC4=CC(=O)CC[C@@]43C)[C@@H]1CC[C@@H]2C(=O)C=O`, the growth inhibition is 36%.

For the compound `CCCCCC(O)C(C)CO` (stereo not given), the growth inhibition is -3%.

Regarding `CC(=O)Oc1ccc(-c2ccccc2)cc1Br`, the growth inhibition is 98% (active).

In the case of `COC(=O)C(Cc1cccc(O)c1)NC(=O)C(CC(=O)OCc1ccccc1)NC(=O)OCc1ccccc1` (stereo not given) (Cbz-Asp(OBn)-[mTyr]-OMe; configuration not given here), the growth inhibition is 21%.

With `CCC(CO)Nc1nc2cc(Br)ccc2c2ccc(Br)cc12` (stereo not given), the growth inhibition is 96% (active).

Take `Cc1cc(Br)ccc1NC(=O)/C=C/C(=O)O`: the growth inhibition is -5%.

As to `CCO/C=C1N=C(/C=C/c2ccccc2Cl)OC/1=O`, the growth inhibition is 58%.

Take `O=S(=O)(Nc1ccccc1C(F)(F)F)c1ccc(F)cc1`: the growth inhibition is 59%.

Turning to `N#CSCC(=O)c1ccc2ccccc2c1`, the growth inhibition is 99% (active).

For the compound `O=[N+]([O-])/C(Cl)=C(\Nc1ccccc1)C(Cl)=C(Cl)Cl`, the growth inhibition was 99% (active).

As for `C/C(=N/NC(=O)c1ccccc1S(N)(=O)=O)C(CN1CCCCC1)C(C1=C(O)C2C=CC=CC2OC1=O)c1ccccc1` (stereo not given), the growth inhibition is 25%.

In the case of `N#Cc1c([N+](=O)[O-])cc(C(F)(F)F)cc1[N+](=O)[O-]`, the growth inhibition is 100% (active).

`CCCCCCCCCCCCO`: the growth inhibition is 24%.

In the case of `S=C(N/N=C/c1ccccn1)N1CC2CCC(CC2)C1`, the growth inhibition is 100% (active).

With `ClC1(c2ccccc2)c2ccccc2-c2ccccc21`, the growth inhibition is 99% (active).

Consider `Cc1ccc(SCC#CC#CCS(=O)c2ccc(C)cc2)cc1` (stereo not given), for which the growth inhibition was 99% (active).

As for `CCCCCCCOc1ccc(C=O)cc1OC`, the growth inhibition is 35%.
